Consider eleven compounds from PubChem BioAssay.

Active and inactive are the calls of the source. Unless noted, the rule behind the calls is not given here.

The nature of test [1]: HepG2 liver cancer cell viability effects, profiling panel, resazurin fluorescence, 24 h, PK04 Diversity Set (AID 1172). Note: test concentration not given here. As to conditions: higher = more signal. Background: Resazurin is reduced to fluorescent resorufin, in cell work by metabolically active cells.
Test [2] is described as follows: basal S. cerevisiae growth modulation, no modifier, primary screen, OD600, strain BY4716, 24 h, basal condition (AID 1173). As to conditions: OD600, 24 h, higher = more signal, called active from +8 up or from −8 down.
Test [3] can be described thus: MM1S myeloma cell viability, profiling panel, resazurin fluorescence, basal, 24 h, PK04 Diversity Set (AID 1174).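 Note: MM1S multiple myeloma cell line; test concentration not given here.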 The settings on record: higher = more signal, called active from +8 up or from −8 down.
Test [4] deals with Dihydroorotate dehydrogenase (quinone), mitochondrial (Plasmodium falciparum (isolate 3D7)) (UniProt Q08210). Description: PfDHODH enzyme inhibitors, primary screen, biochemical, C-terminal His tag, absorbance 600 nm (AID 1175).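 Note: recombinant parasite enzyme with a five histidine tag at its C terminus; test concentration not given here.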 As to conditions: DCIP absorbance 600 nm, higher = more signal, called active from +8 up or from −8 down.
Sequence of Dihydroorotate dehydrogenase (quinone), mitochondrial (Plasmodium falciparum (isolate 3D7)) (Q08210 whole entry, looked up): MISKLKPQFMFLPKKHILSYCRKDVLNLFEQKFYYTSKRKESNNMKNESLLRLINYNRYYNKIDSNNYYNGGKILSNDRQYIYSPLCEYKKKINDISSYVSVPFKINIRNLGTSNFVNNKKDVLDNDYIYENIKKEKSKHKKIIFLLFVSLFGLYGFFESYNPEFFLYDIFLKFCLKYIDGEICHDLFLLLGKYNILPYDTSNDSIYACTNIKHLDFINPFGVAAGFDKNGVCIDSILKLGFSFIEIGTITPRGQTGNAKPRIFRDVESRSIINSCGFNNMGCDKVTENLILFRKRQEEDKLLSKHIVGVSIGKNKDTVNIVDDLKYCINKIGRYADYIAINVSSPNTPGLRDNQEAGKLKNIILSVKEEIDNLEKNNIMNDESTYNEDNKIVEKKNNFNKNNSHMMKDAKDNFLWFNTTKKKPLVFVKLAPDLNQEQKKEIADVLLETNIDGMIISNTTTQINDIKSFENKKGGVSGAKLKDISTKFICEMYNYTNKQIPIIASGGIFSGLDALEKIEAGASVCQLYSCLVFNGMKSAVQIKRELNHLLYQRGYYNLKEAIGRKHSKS
Test [5] can be described thus: P. aeruginosa biofilm formation inhibitors, primary screen, strain PAO1, LB-PBS medium, absorbance 600 nm (AID 1176). Note: test concentration not given here. The settings on record: P. aeruginosa PAO1 growth/biofilm, A600, 12 h; higher = more signal.
Test [6] in a line: S. cerevisiae RM11-1a growth modifiers, primary screen, strain RM11-1a, OD600, basal, 24 h (AID 1177).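 Note: cultures grown under basal conditions with no added stressor; test concentration not given here.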 The settings on record: OD600, 24 h, higher = more signal, called active from +8 up or from −8 down.
Test [7] in a line: E. coli acrAB mutant growth effects, primary screen, E. coli filamentation inducers, strain DRC39, OD650, 24 h (AID 1178).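 Note: growth measured as culture turbidity by optical density at 650 nm; test concentration not given here.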 As to conditions: higher = more signal, called active from +8 up or from −8 down.
A short description of test [8]: E. coli acrAB mutant growth effects, primary screen, E. coli filamentation inducers, strain DRC39, OD650, 48 h (AID 1179).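 Note: screen aims at cell division blockers that make cells filament.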 The settings on record: E. coli DRC39 delta-acrAB growth, higher = more signal, called active from +8 up or from −8 down.
The nature of test [9]: RPMI8226 myeloma cell viability, profiling panel, resazurin fluorescence, basal, 24 h, PK04 Diversity Set (AID 1180).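 Note: RPMI8826 multiple myeloma cell line at 5000 cells per well; test concentration not given here.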 As to conditions: higher = more signal.
The target in test [10] is E3 ubiquitin-protein ligase XIAP (Homo sapiens) (UniProt P98170). Description: XIAP binders, primary screen, biophysical, small-molecule microarray, fluorescence 635 nm (AID 1181).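 Note: score merges 667 nm emission and signal to noise over triplicate slides.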 As to conditions: small-molecule microarray binding, higher = more signal.
Sequence of E3 ubiquitin-protein ligase XIAP (Homo sapiens) (P98170 whole entry, looked up): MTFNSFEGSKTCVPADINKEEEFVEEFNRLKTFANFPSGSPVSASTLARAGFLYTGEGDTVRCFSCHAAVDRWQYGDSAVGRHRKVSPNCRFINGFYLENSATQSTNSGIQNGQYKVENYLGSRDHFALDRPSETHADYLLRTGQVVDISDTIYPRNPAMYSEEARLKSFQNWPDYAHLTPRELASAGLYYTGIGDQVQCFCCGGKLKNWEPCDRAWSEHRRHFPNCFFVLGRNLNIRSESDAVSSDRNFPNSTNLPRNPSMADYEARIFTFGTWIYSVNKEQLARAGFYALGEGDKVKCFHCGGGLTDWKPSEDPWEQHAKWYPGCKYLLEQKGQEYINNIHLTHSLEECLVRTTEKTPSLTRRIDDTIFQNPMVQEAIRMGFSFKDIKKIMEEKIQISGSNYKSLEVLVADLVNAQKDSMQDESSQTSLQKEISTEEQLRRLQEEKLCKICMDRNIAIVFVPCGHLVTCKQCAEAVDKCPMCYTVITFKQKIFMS

Take `O=C1NC(=O)C2C1C=CC(C(O)c1ccc(F)cc1)N2Nc1ccc(Cl)cc1Cl` (stereo not given): the z-score in [1] was -2.15; in [2], -16.3 (active); in [3], -1.28 (inactive); in test [5], 1.06 (inactive); in test [6] it was -8.86 (active); in test [7], -0.2 (inactive). Also, the z-score is -1.52 (inactive) in test [8] and -1.79 in test [9]. For the same compound, the composite z-score in test [4] is 0.827 (inactive); in test [10] it was 0.285.
Take `CN1C(=O)C2CC=C(C3=CCO[C@@H]3[C@H]3CCCN3S(=O)(=O)c3ccccc3[N+](=O)[O-])CC2C1=O` (stereo not given in full): the z-score is 0.277 in test [1]; 0.175 (inactive) in test [2]; -0.354 (inactive) in test [3]; 0.425 (inactive) in test [5]; 0.0123 (inactive) in test [6]; 0.527 (inactive) in test [7]. The z-score in test [8] is 0.189 (inactive); in [9], 0.0213. In addition, the composite z-score is -0.912 (inactive) in [4] and -0.187 in test [10].
On to `COC(=O)[C@@]1(Cc2ccccc2)[C@H]2c3cc(C(=O)N(C)C)n(Cc4ccc(Cl)c(C(F)(F)F)c4)c3C[C@H]2CN1C(=O)c1ccccc1`, for which the z-score in test [1] was -1.83; in test [2] it was 2.32 (inactive); in test [3], -2.53 (inactive); in test [5], 1.43 (inactive); in test [6] it was 1.37 (inactive); in test [7], -1.4 (inactive). For the same compound, the z-score in test [8] is -0.744 (inactive); in test [9], -2.95. Further, the composite z-score is 0.46 (inactive) in [4] and 0.331 in test [10].
For the compound `C=CCC(OC(C)=O)[C@@H]1[C@@H](N(Cc2ccc(-c3ccccc3)cc2)C(=O)Cc2ccc(OC)cc2)c2cc(OCCCO)ccc2N1C(=O)Cc1ccc(OC)cc1` (stereo not given in full), the z-score in [1] was -0.626; in [2] it was 0.118 (inactive); in test [3] it was -0.622 (inactive); in test [5] it was 0.186 (inactive); in [6], -0.565 (inactive); in test [7], -0.105 (inactive). The results for the z-score in test [8] and in test [9] were -0.403 (inactive) and -0.357, respectively. The composite z-score in test [4] was -0.0632 (inactive); in test [10], -0.185.
`O=C1OCC=C[C@H]2OC34C=CCN(Cn5nnc6ccccc65)C(=O)[C@H]3N(CCO)C(=O)[C@@H]4[C@@H]12` (stereo not given in full): the z-score in test [1] is -0.779; in test [2], 0.818 (inactive); in test [3] it was -0.176 (inactive); in test [5], -0.332 (inactive); in test [6] it was -0.581 (inactive); in test [7], 0.0034 (inactive). Also, the z-score is -0.0669 (inactive) in test [8] and -0.256 in [9]. For the same compound, the composite z-score in test [4] is -0.642 (inactive); in test [10], -0.0749.
`C=CC[C@]1(C(=O)NCC(O)CO)N=C(c2ccc(OCCCO)cc2)O[C@H]1c1ccccc1CN=[N+]=[N-]` (stereo not given in full): the z-score in test [1] is -0.766; in test [2], -0.432 (inactive); in test [3], -1.51 (inactive); in test [5], 1.27 (inactive); in [6], 0.244 (inactive); in test [7], -0.363 (inactive). Further, the z-score was 0.196 (inactive) in test [8] and -0.566 in test [9]. Also, the composite z-score was -0.0887 (inactive) in test [4] and -0.0136 in test [10].
With `C=CCNC(=O)[C@H]1[C@@H]2C(=O)O[C@@H](c3ccccc3)[C@@H](c3ccccc3)N2[C@@H](c2ccc(OCCO)cc2)[C@]12C(=O)Nc1ccc(C#Cc3ccc(OC)cc3)cc12`, the z-score was -1.06 in test [1]; 2.32 (inactive) in [2]; -0.512 (inactive) in [3]; 2.18 (inactive) in test [5]; 3.66 (inactive) in test [6]; -0.672 (inactive) in test [7]. For the same compound, the results for the z-score in test [8] and in test [9] were -0.995 (inactive) and -1.29, respectively. The composite z-score is -2.27 (inactive) in [4] and 1.29 in test [10].
Take `O=C1C[C@@](C(=O)NCC(F)(F)F)(c2ccc([N+](=O)[O-])cc2)[C@@H](c2ccc(CO)cc2I)N1CC12CC3CC(CC(C3)C1)C2`: the z-score in test [1] was -4.52; in test [2], -1.42 (inactive); in [3], -7.22 (inactive); in test [5] it was 1.11 (inactive); in [6], -0.355 (inactive); in test [7], 0.213 (inactive). Besides, the values for the z-score in test [8] and in [9] were 1.29 (inactive) and -6.47, respectively. The figures for the composite z-score in [4] and in [10] were -1.13 (inactive) and -0.0287, respectively.
In the case of `C=C(CC1([C@@H](NP(=O)(c2ccccc2)c2ccccc2)[C@H]2C[C@@H]2CCCC)CC1)c1cccc(OC)c1`, the z-score in [1] is 2.56; in test [2] it was 2.17 (inactive); in [3], 1.08 (inactive); in test [5], 0.0944 (inactive); in test [6], 1.61 (inactive); in [7], -0.283 (inactive). Also, the figures for the z-score in [8] and in test [9] were -0.216 (inactive) and 3.23, respectively. In addition, the composite z-score in test [4] was -0.0873 (inactive); in test [10], 0.219.
For `COC(=O)[C@H]1N=C(c2ccc(OCCCO)cc2)O[C@H]1c1ccccc1N=[N+]=[N-]`, the z-score in test [1] was 0.249; in test [2], -3.93 (inactive); in test [3] it was -0.971 (inactive); in [5] it was 1.43 (inactive); in test [6], 0.682 (inactive); in [7], 0.584 (inactive). For the same compound, the z-score in [8] was -0.711 (inactive); in test [9] it was 0.464. Also, the composite z-score was 0.556 (inactive) in test [4] and -0.141 in test [10].
On to `COc1ccc(C(O)C2C=CC3C(=O)N(c4ccccc4)C(=O)C3N2Nc2ccccc2F)c2ccccc12` (stereo not given), for which the z-score is -1.83 in test [1]; -1.71 (inactive) in test [2]; -0.042 (inactive) in [3]; 1.15 (inactive) in test [5]; -0.0824 (inactive) in test [6]; -0.203 (inactive) in test [7]. Besides, the figures for the z-score in test [8] and in [9] were -0.617 (inactive) and 0.0565, respectively. Also, the composite z-score in test [4] was -0.588 (inactive); in test [10] it was 0.253.
